Measurements taken from PubChem BioAssay (NCATS).
Records with an inconclusive call do not appear. Active and inactive are the calls of the source. Unless noted, calls follow the shape of the dose curve; as a rule, active = well fitted curve in either direction with a large enough effect (not every such curve was filed as active); inconclusive = small, poorly fitted or top-dose-only effect, or another doubt; inactive = flat fitted curve, though single readings scatter.

Key:
[1] = target: Lysosomal acid glucosylceramidase (Homo sapiens) (UniProt P04062); experiment: Glucocerebrosidase-p2 (AID 348; in the data active = potency below about 10 µM; also: potency is read from the fitted curve at half-maximal effect); conditions: purified GBA, blue fluorogenic substrate, 40 min
Procedure, shortened: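 Compounds titrated from 0.6 nM upwards against 0.2 nM enzyme in pH 5.9 citric acid/KH2PO4, taurocholate, tween-20; blue fluorogenic substrate 80 uM, 40 min room temperature, stopped and read Ex 365/Em 440 for AC50.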

[2] = AP1 Signaling Pathway (AID 357); conditions: ME-180 AP-1-bla reporter, EGF-induced, beta-lactamase ratio, 5 h; at 7.69 µM (top of the series) unless noted;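 also: ME-180 reporter cells stimulated with EGF at its EC50 level; % is scaled to controls: 0 for no effect and ±100 for the full control effect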
Procedure, shortened: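 Modulation of EGF-driven AP-1 transcription was assessed with a beta-lactamase reporter in ME-180 cells. Compound and EC50 EGF were co-incubated 5 hours at 37 °C before 2.5-hour CCF4 loading at room temperature and dual-emission reading.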

[3] = NFAT Signaling Pathway (AID 444); conditions: Jurkat NFAT-bla M1, carbachol, beta-lactamase ratio, 5 h; at 7.69 µM (top of the series) unless noted;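 also: carbachol stimulus at about its EC50 of 1 µM final; % is scaled to controls: 0 for no effect and ±100 for the full control effect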
Procedure, shortened: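 Read-out: CCF4 FRET ratio (460 nm/530 nm) after 1 h RT dye loading, used for %activity and AC50 from titration series. Cells: Jurkat NFAT-β-lactamase/M1 line, treated with compound plus 1 uM carbachol for 5 h, 37 °C.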

[4] = Stat Signaling Pathway (AID 446); conditions: ME-180 SIE beta-lactamase reporter, IL-6 stimulated, 5 h; at 7.69 µM (top of the series) unless noted;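 also: ME-180 cervical cancer cells given 40 pM IL-6 alongside compound; SIE-controlled beta-lactamase reporter measured as 460/530 nm FRET emission ratio; % is scaled to controls: 0 for no effect and ±100 for the full control effect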
Procedure, shortened: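 Screening format detects activators and inhibitors alike: ME-180 SIE-bla cells stimulated at 40 pM IL-6 for 5 hrs with compound, then dual-emission beta-lactamase read at 405 nm excitation.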

[5] = target: Glucocorticoid receptor (Homo sapiens) (UniProt P04150); experiment: GR-GFP Redistribution (AID 450;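 active = compounds whose dose series gives a full or clear partial fitted curve of increased nuclear translocation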; also: potency is read from the fitted curve at half-maximal effect); conditions: U2OS GR-GFP nuclear translocation, laser cytometry, 2 h
[6] = target: Glucocorticoid receptor (Homo sapiens) (UniProt P04150); experiment: GR-EFC Redistribution (AID 451; calls by dose curve; also: potency is read from the fitted curve at half-maximal effect); conditions: CHO-K1 GR-EFC translocation, beta-gal luminescence, 2 h
Procedure, shortened: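 Translocation of GR-ED fusion to nuclear EA restores b-gal, read by luminescence after 1 h room-temperature detection. Engineered CHO-K1 biosensor cells, 1,000/well, exposed 2 h at 37 C to titrations up to 46 uM final.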

[7] = target: Mitogen-activated protein kinase 10 (Mus musculus) (UniProt Q61831); experiment: JNK3 AlphaScreen Assay (AID 530); conditions: JNK3 lysate, c-Jun phosphorylation; series mostly up to 11.4 µM;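 also: kinase came from lysate of stimulated human HepG2 cells; signal reports phosphorylation of biotinylated GST-cJun 1-79 at Ser73 with 10 µM ATP; % is scaled to controls: 0 for no effect and ±100 for the full control effect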
Procedure, shortened: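 Compound titrations were preincubated 15 minutes at room temperature with substrate, antibody and pre-activated JNK3-containing HepG2 lysate. Reactions were started with 10 uM ATP and stopped with EDTA-containing bead buffer for AlphaScreen detection.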

[8] = target: 3',5'-cyclic-AMP phosphodiesterase 4B (Homo sapiens) (UniProt Q07343); experiment: qHTS Assay for Inhibitors of PDE-IV (AID 607; active = well fitted activation curve with a large enough effect in the main read-out, with a control signal flat, not every such curve was filed as active; also: % of control where 0% means no effect); conditions: HEK293 ACTOne CNG channel cells, membrane potential fluorescence; series mostly up to 22.9 µM
Procedure, shortened: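 The readout is membrane depolarisation from a cAMP-sensing CNG channel, detected with a potential dye at ex 535/em 590. Cells were HEK293-derived (endogenous PDE-IV) at 1000 cells/well, titrated up to 22.9 uM final.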

Sequence of Glucocorticoid receptor (Homo sapiens) (P04150 whole entry, looked up, the tested form may be a part): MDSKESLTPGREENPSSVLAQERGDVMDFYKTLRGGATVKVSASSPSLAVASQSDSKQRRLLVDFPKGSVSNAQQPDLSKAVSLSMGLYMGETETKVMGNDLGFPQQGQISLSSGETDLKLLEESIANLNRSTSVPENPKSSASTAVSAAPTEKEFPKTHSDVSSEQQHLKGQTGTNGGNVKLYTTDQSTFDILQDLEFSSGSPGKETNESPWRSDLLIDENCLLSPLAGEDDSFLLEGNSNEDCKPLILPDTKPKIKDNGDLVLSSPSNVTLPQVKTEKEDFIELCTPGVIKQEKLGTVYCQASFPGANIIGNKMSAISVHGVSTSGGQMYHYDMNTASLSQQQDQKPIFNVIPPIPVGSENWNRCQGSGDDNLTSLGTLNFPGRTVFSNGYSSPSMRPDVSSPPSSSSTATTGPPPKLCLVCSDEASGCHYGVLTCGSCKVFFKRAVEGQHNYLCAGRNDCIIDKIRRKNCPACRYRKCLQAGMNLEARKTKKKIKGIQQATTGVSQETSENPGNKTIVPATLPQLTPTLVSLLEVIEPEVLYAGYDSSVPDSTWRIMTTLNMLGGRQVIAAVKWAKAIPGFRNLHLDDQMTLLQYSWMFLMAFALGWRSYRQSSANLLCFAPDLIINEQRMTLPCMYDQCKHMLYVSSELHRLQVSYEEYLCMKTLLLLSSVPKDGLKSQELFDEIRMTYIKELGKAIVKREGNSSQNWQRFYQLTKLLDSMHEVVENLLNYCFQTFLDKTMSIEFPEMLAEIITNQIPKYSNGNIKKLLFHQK
Sequence of Lysosomal acid glucosylceramidase (Homo sapiens) (P04062 whole entry, looked up): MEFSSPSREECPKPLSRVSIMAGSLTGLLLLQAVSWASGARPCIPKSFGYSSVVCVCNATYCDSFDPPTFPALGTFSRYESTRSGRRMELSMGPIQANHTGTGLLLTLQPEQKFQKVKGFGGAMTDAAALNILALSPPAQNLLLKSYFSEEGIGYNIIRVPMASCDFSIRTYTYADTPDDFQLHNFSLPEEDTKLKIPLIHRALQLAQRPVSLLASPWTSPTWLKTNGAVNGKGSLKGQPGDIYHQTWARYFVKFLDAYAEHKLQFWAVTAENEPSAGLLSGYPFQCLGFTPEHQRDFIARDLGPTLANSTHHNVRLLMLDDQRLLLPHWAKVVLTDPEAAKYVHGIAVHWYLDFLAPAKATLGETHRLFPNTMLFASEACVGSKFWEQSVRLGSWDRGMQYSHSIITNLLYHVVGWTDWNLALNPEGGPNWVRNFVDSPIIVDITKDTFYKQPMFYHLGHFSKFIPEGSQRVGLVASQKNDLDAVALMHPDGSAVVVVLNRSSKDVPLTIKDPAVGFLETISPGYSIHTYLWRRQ
Sequence of 3',5'-cyclic-AMP phosphodiesterase 4B (Homo sapiens) (Q07343 whole entry, looked up): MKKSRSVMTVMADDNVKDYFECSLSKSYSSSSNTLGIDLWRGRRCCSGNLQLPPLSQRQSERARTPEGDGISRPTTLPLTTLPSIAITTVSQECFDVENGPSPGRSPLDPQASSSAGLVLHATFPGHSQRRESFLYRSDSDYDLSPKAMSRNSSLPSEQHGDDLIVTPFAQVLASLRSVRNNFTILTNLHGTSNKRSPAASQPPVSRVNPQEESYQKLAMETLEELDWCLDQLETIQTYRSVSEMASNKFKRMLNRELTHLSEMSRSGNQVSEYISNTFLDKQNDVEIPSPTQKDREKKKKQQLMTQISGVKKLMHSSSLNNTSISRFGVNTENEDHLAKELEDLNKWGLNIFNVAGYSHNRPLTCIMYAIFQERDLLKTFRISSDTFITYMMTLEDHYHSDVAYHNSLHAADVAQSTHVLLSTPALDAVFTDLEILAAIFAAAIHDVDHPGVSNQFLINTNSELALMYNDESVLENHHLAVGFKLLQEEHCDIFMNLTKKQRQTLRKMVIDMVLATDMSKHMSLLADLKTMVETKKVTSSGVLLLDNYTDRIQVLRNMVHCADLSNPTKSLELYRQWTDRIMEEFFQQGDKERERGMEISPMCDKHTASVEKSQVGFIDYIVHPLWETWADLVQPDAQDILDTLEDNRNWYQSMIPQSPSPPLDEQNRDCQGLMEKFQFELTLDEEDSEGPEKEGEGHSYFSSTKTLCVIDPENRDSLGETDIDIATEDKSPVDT

O[C@H]([C@H](O)[C@@H](O)c1nc2ccccc2[nH]1)[C@@H](O)c1nc2ccccc2[nH]1
inactive: Potency [1] > 11.4 µM | activity change, negative = inhibition [2] 6.21% | activity change, negative = inhibition [3] 19.9% | activity, negative = inhibition [4] 6.86% | Potency [5] > 46 µM | Potency [6] > 9.22 µM | Potency [7] | Potency [8]

NC(N)=NC(N)=Nc1ccc(C(=O)O)cc1
inactive: Potency [1] > 11.4 µM | activity change, negative = inhibition [2] 7% | activity change, negative = inhibition [3] 6.33% | activity, negative = inhibition [4] 16.2% | Potency [5] > 46 µM | Potency [6] > 9.22 µM | Potency [7] | Potency [8]

Cc1nc2ccccc2nc1N1CCCC1
inactive: Potency [1] > 11.4 µM | activity change, negative = inhibition [2] 2.88% | activity change, negative = inhibition [3] 0.00129% | activity, negative = inhibition [4] 3.44% | Potency [5] > 46 µM | Potency [6] > 9.22 µM | Potency [7] | Potency [8]

COc1ccc2c(C)cc(C)nc2n1
inactive: Potency [1] > 11.4 µM | activity change, negative = inhibition [2] 0.0891% | activity change, negative = inhibition [3] 9.21% | activity, negative = inhibition [4] 8.73% | Potency [5] > 46 µM | Potency [6] > 9.22 µM | Potency [7] | Potency [8]

CC1(C)CC(Nc2ccc(Nc3ccccc3)cc2)CC(C)(C)N1
inactive: Potency [1] > 11.4 µM | activity change, negative = inhibition [2] -24.4% | activity change, negative = inhibition [3] 6.65% | activity, negative = inhibition [4] -6.18% | Potency [5] > 46 µM | Potency [6] > 9.22 µM | Potency [7] | Potency [8]

OC(Cc1cccnc1)(c1ccccc1)c1ccccc1
inactive: Potency [1] > 11.4 µM | activity change, negative = inhibition [2] 5.37% | activity change, negative = inhibition [3] -25.6% | activity, negative = inhibition [4] -5.74% | Potency [5] > 46 µM | Potency [6] > 9.22 µM | Potency [7] | Potency [8]

C/C(=N/NC(=O)c1ccncc1)c1ccccc1Cl
inactive: Potency [1] > 11.4 µM | activity change, negative = inhibition [2] 12.5% | activity change, negative = inhibition [3] 8.3% | activity, negative = inhibition [4] -2.05% | Potency [5] > 46 µM | Potency [6] > 9.22 µM | Potency [7] | Potency [8]

CC1(C)[C@@H](CC(=O)O)CCC[C@@H]1CC(=O)O
inactive: Potency [1] > 11.4 µM | activity change, negative = inhibition [2] 2.47% | activity change, negative = inhibition [3] 5.58% | activity, negative = inhibition [4] 1.3% | Potency [5] > 46 µM | Potency [6] > 9.22 µM | Potency [7] | Potency [8]

CN(C)CCSS(=O)(=O)O
inactive: Potency [1] > 11.4 µM | activity change, negative = inhibition [2] 6.2% | activity change, negative = inhibition [3] 5.08% | activity, negative = inhibition [4] -1.46% | Potency [5] > 46 µM | Potency [6] > 9.22 µM | Potency [7] | Potency [8]

Clc1cccc(Cl)c1C(Nc1nncs1)Nc1nncs1
inactive: Potency [1] > 11.4 µM | activity change, negative = inhibition [2] -1.25% | activity change, negative = inhibition [3] 2.41% | activity, negative = inhibition [4] -3.83% | Potency [5] > 46 µM | Potency [6] > 9.22 µM | Potency [7] | Potency [8]

c1ccc(CN2CCC3(CC2)SSC2(CCN(Cc4ccccc4)CC2)SS3)cc1
inactive: Potency [1] > 11.4 µM | activity change, negative = inhibition [2] 3.33% | activity change, negative = inhibition [3] 3.92% | activity, negative = inhibition [4] -1.41% | Potency [5] > 46 µM | Potency [6] > 9.22 µM | Potency [7] | Potency [8]

Nc1nc(-c2ccccc2)c(CC(=O)O)s1
inactive: Potency [1] > 11.4 µM | activity change, negative = inhibition [2] 0.597% | activity change, negative = inhibition [3] 18.8% | activity, negative = inhibition [4] 0.225% | Potency [5] > 46 µM | Potency [6] > 9.22 µM | Potency [7] | Potency [8]

S=c1[nH]nc(SCc2ccccc2Cl)c2[nH]cnc12
inactive: Potency [1] > 11.4 µM | activity change, negative = inhibition [2] -6.3% | activity change, negative = inhibition [3] 0.186% | activity, negative = inhibition [4] -8.85% | Potency [5] > 46 µM | Potency [6] > 9.22 µM | Potency [7] | Potency [8]

N[C@@H]1[C@@H]2[C@@H]3C[C@H]4N(CC[C@@]14C(=O)C(=O)O)CC3=CCO[C@@H]2CC(=O)O
inactive: Potency [1] > 11.4 µM | activity change, negative = inhibition [2] -3.74% | activity change, negative = inhibition [3] 4.96% | activity, negative = inhibition [4] 6.97% | Potency [5] > 46 µM | Potency [6] > 9.22 µM | Potency [7] | Potency [8]

O=C(O)[C@H](Cc1ccccc1)N1C(=O)c2ccccc2C1=O
inactive: Potency [1] > 11.4 µM | activity change, negative = inhibition [2] -3.82% | activity change, negative = inhibition [3] 16.6% | activity, negative = inhibition [4] -2.52% | Potency [5] > 46 µM | Potency [6] > 9.22 µM | Potency [7] | Potency [8]

O=C(O)C[C@@H](C(=O)O)c1ccccc1[N+](=O)[O-]
inactive: Potency [1] > 11.4 µM | activity change, negative = inhibition [2] 10.5% | activity change, negative = inhibition [3] 13% | activity, negative = inhibition [4] 6.64% | Potency [5] > 46 µM | Potency [6] > 9.22 µM | Potency [7] | Potency [8]

CC(C)=CCNc1ncnc2c1c(C#N)cn2[C@H]1O[C@@H](CO)[C@@H](O)[C@@H]1O
inactive: Potency [1] > 11.4 µM | activity change, negative = inhibition [2] -1.6% | activity change, negative = inhibition [3] 6.29% | activity, negative = inhibition [4] 10.4% | Potency [5] > 46 µM | Potency [6] > 9.22 µM | Potency [7] | Potency [8]

O=C(O)Cc1c[nH]c2ccc(F)cc12
inactive: Potency [1] > 11.4 µM | activity change, negative = inhibition [2] 0.0381% | activity change, negative = inhibition [3] 24.2% | activity, negative = inhibition [4] 5.52% | Potency [5] > 46 µM | Potency [6] > 9.22 µM | Potency [7] | Potency [8]
